Compounds without any hit were thinned out: in the full panel of roughly 79,000, 15% have a hit. Cut-off read from the data, not from the text of the source: active = growth inhibition above about 70%; inactive = the rest. Where a SMILES comes first, the peptide text is derived from it. [ ]: non-standard residue; d: D form. Ac5c = NC1(C(=O)O)CCCC1
What was measured:
[1] = NCI Yeast Anticancer Drug Screen. Data for the rad50 strain (AID 155);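 note: 0% = growth of vehicle-only cultures of the same strain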; conditions: S. cerevisiae rad50 strain growth inhibition; at 50.0 µM; stronger effect = higher value
Method in brief: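 Growth of the mutant yeast was measured after compound exposure and referenced to vehicle-treated cultures.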

[2] = NCI Yeast Anticancer Drug Screen. Data for the mec2-1 strain (AID 157); conditions: S. cerevisiae mec2-1 strain, at 50.0 µM, stronger effect = higher value
Method in brief: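 Compounds were applied to mec2-1 yeast cells. Their growth was then compared with that of vehicle-treated cultures to give growth inhibition.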

[3] = NCI Yeast Anticancer Drug Screen. Data for the sgs1 mgt1 strain (AID 161);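 note: 0% = growth of cultures given vehicle only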; conditions: S. cerevisiae sgs1 mgt1 strain, at 50.0 µM, stronger effect = higher value
Method in brief: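 This yeast growth screen uses a strain with defined DNA-repair lesions; compound-treated growth is compared with vehicle-treated growth.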

[4] = NCI Yeast Anticancer Drug Screen. Data for the cln2 rad14 strain (AID 165);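 note: 0% = growth equal to vehicle treated cultures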; conditions: S. cerevisiae cln2 rad14 strain, at 50.0 µM, stronger effect = higher value
Method in brief: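 Strain: cln2 rad14 yeast, altered in cell cycle control and DNA damage repair. Read-out: growth inhibition vs vehicle.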

[5] = NCI Yeast Anticancer Drug Screen. Data for the bub3 strain (AID 167); conditions: S. cerevisiae bub3 mutant strain, at 50.0 µM, stronger effect = higher value
Method in brief: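 Whole-cell yeast assay. The mutant strain was incubated with compounds, and growth inhibition was determined by comparison with vehicle-treated cells.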

[6] = NCI Yeast Anticancer Drug Screen. Data for the mlh1 rad18 strain (AID 175); conditions: S. cerevisiae mlh1 rad18 strain growth inhibition; at 50.0 µM; stronger effect = higher value
Method in brief: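 A repair-deficient yeast strain is exposed to test compound, and growth is scored relative to vehicle-treated controls.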

Measured: growth inhibition

O=C1C(n2ccc(=O)[nH]c2=O)CCN1CCCl (stereo not given)
inactive: [1] 0.2% | [2] 1.35% | [3] 2.65% | [4] -23.5% | [5] 14.1% | [6] 12.5%

Cc1c(C)c(Br)c(C)c(C)c1Br
inactive: [1] -7.45% | [2] -18.3% | [3] 4.25% | [4] 10.3% | [5] -6.2% | [6] -16.8%

NC1(C(=O)NC2(C(=O)O)CCCC2)CCCC1 (H-[Ac5c]-[Ac5c]-OH)
inactive: [1] 8.75% | [2] 2.85% | [3] 0.8% | [4] -6.65% | [5] -42.9% | [6] 40.4%

COc1ccc(C2ON(c3ccccn3)CC=C2C)cc1 (stereo not given)
inactive: [1] 12.4% | [2] -9.25% | [3] 12.6% | [4] 12.2% | [5] -2.45% | [6] 6.55%

CN(C)c1nc(N(C)C)nc(N(C)C=O)n1
inactive: [1] -4.9% | [2] -21.9% | [3] -30.7% | [4] -2.85% | [5] -27.6% | [6] -5.55%

CO[C@H]1C[C@H]2CC[C@@]1(C)C2(C)C
inactive: [1] 8.85% | [2] 12.6% | [3] 3.7% | [4] -18.9% | [5] 0.4% | [6] -5.55%

CC(=O)C1C(=O)C(=O)N(c2ccccc2C)C1=O (stereo not given)
inactive: [1] -25.6% | [2] -20.6% | [3] -13.8% | [4] 9.45% | [5] -24.9% | [6] -25.4%

COCCOC(=O)c1ccccc1Cl
inactive: [1] 23.7% | [2] 15.6% | [3] 16.3% | [4] 8.8% | [5] 7.1% | [6] 22.4%

COc1c(CCl)cc(-c2sc3ccccc3c(=O)c2CCl)cc1CCl
inactive: [1] -7.25% | [2] -7.3% | [3] 1.1% | [4] 2.85% | [5] -1.8% | [6] 1.85%

N#CC(c1ccccc1)[N+](=O)[O-] (stereo not given)
inactive: [1] 11.2% | [2] -5.05% | [3] -2.45% | [4] 9.3% | [5] -2.95% | [6] 22.8%

CCCCCCCCCC[n+]1cccc(C(N)=O)c1
inactive: [1] 3.7% | [2] -17.2% | [3] 13.8% | [4] 3.75% | [5] -1.05% | [6] 28.9%

CCCC(C(C)=O)C(C)=O
inactive: [1] -7.8% | [2] -0.65% | [3] -4.85% | [4] 0.3% | [5] 6% | [6] -4.25%

N#C/C(=C\c1ccccn1)c1nc(-c2ccc(Cl)cc2)cs1
inactive: [1] -9.6% | [2] -27.9% | [3] -12.7% | [4] -0.1% | [5] 0.5% | [6] -14.6%

O=c1cc(NC(c2ccccc2)c2ccccc2)[nH]c(=O)[nH]1
inactive: [1] -5.25% | [2] 22.1% | [3] 8.95% | [4] -10.4% | [5] 19.1% | [6] 27.6%

CC(C)=CCNc1ncnc2c1ncn2CCC#N
inactive: [1] -24.1% | [2] -6.55% | [3] -16.9% | [4] 5.1% | [5] -35.8% | [6] -21.4%

CCC1CN2CCc3cc(OC)c(OC)cc3C2CC1CCCl (stereo not given)
inactive: [1] -8.6% | [2] 4.05% | [3] -4.5% | [4] -9.7% | [5] -29.9% | [6] -24.7%

CCOC(=O)c1c(N)n(-c2ccccc2)c(=O)n(-c2ccccc2)c1=O
inactive: [1] -8.85% | [2] -5.3% | [3] -30.9% | [4] 19.4% | [5] -31.8% | [6] -34%

CCOP(=O)(OCC)/C(C#N)=C\c1ccc(N(C)C)cc1
inactive: [1] 13.5% | [2] 6.3% | [3] 10.2% | [4] -13.7% | [5] 6.35% | [6] -0.65%

CN(C)/C=C/C(=O)c1ccccc1
inactive: [1] 61.6% | [2] 30.1% | [3] 17.6% | [4] -16.4% | [5] 6.05% | [6] 8.95%

COC(=O)C1(C(=O)Nc2ccccc2)N=N1
inactive: [1] 13.7% | [2] 7.55% | [3] 2.5% | [4] 3.35% | [5] -4.45% | [6] 8.15%

From PubChem BioAssay (NCI)
